# Measurements from PubChem BioAssay.
# Inconclusive results are not listed. Active and inactive are the calls of the source. Cut-off read from the data, not from the text of the source, unless noted: active = inhibition above about 80%; inactive = the rest.
# How the values were obtained:
# [1] = growth inhibition of DIPG glioma cells, dose response, cell-based, SU-DIPG-XVII, MIPE5.0, CellTiter-Glo, qHTS (AID 1347060; cut-off not given, nearly all actives have AC50 up to about 26 µM;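 note: cells exposed to compound for 48 hours before viability readout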); conditions: SU-DIPG-XVII viability, CellTiter-Glo ATP luminescence
# [2] = growth inhibition of DIPG glioma cells, dose response, cell-based, JHH-DIPG-1, MIPE4.0, CellTiter-Glo, qHTS (AID 1347062; cut-off not given, nearly all actives have AC50 up to about 27 µM;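 for AC50: cells exposed to compound for two days before readout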); conditions: JHH-DIPG-1 viability, CellTiter-Glo ATP luminescence
# [3] = growth inhibition of DIPG glioma cells, dose response, cell-based, SU-DIPG-IV, MIPE4.0, CellTiter-Glo, qHTS (AID 1347063; cut-off not given, nearly all actives have AC50 up to about 30 µM;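 note: compound exposure lasted 48 hours before the viability readout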); conditions: SU-DIPG-IV viability, CellTiter-Glo ATP luminescence
# [4] = viability loss in pontine glioma line – cell-based, SU-DIPG-XXV, MIPE5.0, CellTiter-Glo, qHTS, dose response (AID 1347065; cut-off not given, nearly all actives have AC50 up to about 26 µM;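 note: cells exposed to compound for 48 hours before ATP readout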); conditions: CellTiter-Glo ATP luminescence
# [5] = SU-DIPG-VI glioma cell viability, MIPE4.0 library, CellTiter-Glo luminescence, qHTS (AID 1347066; cut-off not given, nearly all actives have AC50 up to about 30 µM;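 note: cells exposed to compound for 48 hours before readout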); conditions: CellTiter-Glo ATP luminescence
# [6] = JHH-DIPG-1 glioma cell viability, MIPE5.0 library, CellTiter-Glo luminescence, qHTS (AID 1347067; cut-off not given, nearly all actives have AC50 up to about 26 µM;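 note: cells exposed to compound for 48 hours before readout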); conditions: JHH-DIPG-1 glioma viability, CellTiter-Glo ATP luminescence
# [7] = SU-DIPG-XXV glioma cell viability, MIPE5.0 library, qHTS (AID 1347068; cut-off not given, nearly all actives have IC50 up to about 30 µM;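 note: cells exposed to compound for 48 hours before viability readout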)
# [8] = sensitizers of A549 cells to miR-34 induction, primary screen, imaging, A549 dox-inducible miR-34, nuclei and caspase counts (AID 1347080;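 active = compounds whose cell count with miR-34 switched on is under 0.7 times the count with it off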); conditions: A549 miR-34 inducible, Hoechst nuclei count, 48 h
# [9] = survival rescue of mitochondrial mutant cells in low glucose, primary screen, MELAS cybrids, Rieske KO mouse fibroblasts, CellTiter-Glo (AID 1508586;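 active = mean z-score across replicates of 1.96 or higher in either the MELAS or the Rieske mutant cell line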;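 note: z relative to plate mean and SD of compound and empty wells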)
# [10] = LFS_MB_P medulloblastoma growth inhibition, cell-based, chromothripsis tumors, cisplatin or BGB combos (AID 1671449); conditions: LFS_MB_P medulloblastoma cells;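 note: cells exposed for 96 hours; 0% = vehicle DMSO and 100% = killing by high DMSO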
# [11] = HDN33 neuroblastoma growth inhibition, cell-based, chromothripsis tumors, cisplatin or BGB combos (AID 1671450); conditions: HDN33 neuroblastoma cells, stronger effect = higher value;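 note: cells exposed to compound for four days; 0% = vehicle DMSO and 100% = cell killing by high DMSO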
# [12] = ICB984 medulloblastoma cell growth inhibition, synergistic combos for chromothripsis tumors, cisplatin or BGB combos (AID 1671451; call rule not given here;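 note: cells exposed for 96 hours before readout; 0% = vehicle DMSO and 100% = killing by high DMSO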); conditions: ICB984 medulloblastoma cells, drug combinations, stronger effect = higher value
# [13] = HTB85 osteosarcoma cell growth inhibition, synergistic combos for chromothripsis tumors, BGB or cisplatin IC20 combos (AID 1671453); conditions: HTB85 osteosarcoma cells, drug combinations, stronger effect = higher value;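 note: cells exposed for 96 hours before readout; 0% = vehicle DMSO and 100% = high DMSO killing control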
# [14] = MDA-MB-436 breast carcinoma cell growth inhibition, synergistic combos for chromothripsis tumors, BGB or cisplatin combos (AID 1671458; call rule not given here;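 note: cells exposed for 96 hours; 0% = vehicle DMSO and 100% = killing by high DMSO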); conditions: MDA-MB-436 breast carcinoma growth inhibition, drug combinations, stronger effect = higher value
# [15] = growth inhibition of BT084 medulloblastoma cells, cell-based, ICGC_MB145, cisplatin and BGB IC40 combos (AID 1671461); conditions: drug combinations, stronger effect = higher value;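 note: cells exposed to drugs for 96 hours; 0% = vehicle DMSO and 100% = high DMSO full killing control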
# [16] = growth inhibition of RCMB18 medulloblastoma cells, cell-based, cisplatin and BGB IC40 combos (AID 1671462); conditions: stronger effect = higher value;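 note: cells exposed to compound for four days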
# [17] = stronger effect = lower value, cell number ratio, induced over uninduced
# [18] = measured here: relative caspase fold change +Dox/-Dox
# [19] = measured here: total cells with miR-34 induction, stronger effect = lower value
# [20] = measured here: total cells without miR-34 induction
# [21] = MELAS cybrid survival, CellTiter-Glo 48 h, stronger effect = higher value
# [22] = Rieske KO mouse fibroblast survival, CellTiter-Glo 72 h
structure (smiles),measurement,setting,value
CC(C)(C)c1cc(C(C)(C)C)c(NC(=O)c2c[nH]c3ccccc3c2=O)cc1O,AC50,[1],11.8 µM (active)
same,outcome,[2],inactive
same,outcome,[3],inactive
same,AC50,[4],10.5 µM (active)
same,outcome,[5],inactive
same,AC50,[6],14.8 µM (active)
same,IC50,[7],16.6 µM (active)
same,fold change,[8]; [17],0.893 (inactive)
same,fold change,[8]; [18],1.04
same,cell count,[8]; [19],5220
same,cell count,[8]; [20],5840
same,z-score,[9]; [21],-0.385 (inactive)
same,z-score,[9]; [22],0.598
CN(C)CCN1C(=O)c2cccc3cc(N)cc(c23)C1=O,AC50,[1],20.9 µM (active)
same,AC50,[2],23.5 µM (active)
same,AC50,[3],18.7 µM (active)
same,AC50,[4],18.6 µM (active)
same,fold change,[8]; [17],1.2 (inactive)
same,fold change,[8]; [18],0.74
same,cell count,[8]; [19],1750
same,cell count,[8]; [20],1460
same,z-score,[9]; [21],-0.14 (inactive)
same,z-score,[9]; [22],-0.182
same,inhibition,"[10]; at 0.5 µM, stronger effect = higher value",-4.37% (inactive)
same,inhibition,"[10]; measured here: combination with BGB IC20, at 0.005 µM",-27.8%
same,inhibition,"[10]; measured here: combination with BGB IC40, at 0.005 µM",-17.6%
same,inhibition,"[10]; measured here: combination with BGB IC40, at 0.05 µM",-30.5%
same,inhibition,"[10]; measured here: combination with cisplatin, at 0.5 µM, stronger effect = higher value",-36.3%
same,inhibition,"[10]; measured here: combination with cisplatin, at 5 µM, stronger effect = higher value",4.24%
same,inhibition,"[11]; BGB combo, at 5 µM",41.4%
same,inhibition,[11]; at 0.5 µM,-23.5% (inactive)
same,inhibition,"[11]; cisplatin combo, at 5 µM",48.1%
same,inhibition,"[11]; measured here: with BGB IC20 combination, at 0.5 µM",-27.7%
same,inhibition,"[11]; measured here: with cisplatin IC20 combination, at 0.5 µM",-18.1%
same,inhibition,"[11]; single agent, at 5 µM",62.5%
same,inhibition,"[12]; BGB IC20 combo, at 0.005 µM",-11.5%
same,inhibition,"[12]; BGB IC40 combo, at 0.005 µM",-22.2%
same,inhibition,"[12]; BGB IC40 combo, at 0.05 µM",-11.5%
same,inhibition,[12]; at 0.5 µM,-22.6% (inactive)
same,inhibition,"[12]; cisplatin combo, at 0.05 µM",-15.5%
same,inhibition,"[12]; cisplatin combo, at 0.5 µM",-16.6%
same,inhibition,"[12]; cisplatin combo, at 5 µM",-25.7%
same,inhibition,"[12]; measured here: 5 uM single agent, at 5 µM",-8.29%
same,inhibition,[13]; at 0.5 µM,-12.9% (inactive)
same,inhibition,"[13]; measured here: with BGB IC20, at 0.5 µM",-26.5%
same,inhibition,"[13]; measured here: with BGB IC20, at 5 µM",10.3%
same,inhibition,"[13]; measured here: with cisplatin IC20, at 0.5 µM",-16.4%
same,inhibition,"[13]; measured here: with cisplatin IC20, at 5 µM",6%
same,inhibition,"[13]; single agent, at 5 µM",33.7%
same,inhibition,[14]; at 0.5 µM,-8.14% (inactive)
same,inhibition,"[14]; measured here: BGB combination, at 0.5 µM",-8.98%
same,inhibition,"[14]; measured here: BGB combination, at 5 µM",10.1%
same,inhibition,"[14]; measured here: cisplatin combination, at 0.5 µM",-20.8%
same,inhibition,"[14]; measured here: cisplatin combination, at 5 µM",21.8%
same,inhibition,[15]; at 0.5 µM,-6.16% (inactive)
same,inhibition,"[15]; cisplatin combination, at 0.5 µM",-21.8%
same,inhibition,"[15]; cisplatin combination, at 5 µM",-12.3%
same,inhibition,"[15]; measured here: BGB IC40 combination 0.05 uM, at 0.05 µM",-42.3%
same,inhibition,"[15]; single agent, at 5 µM",-40.8%
same,inhibition,[16]; at 0.5 µM,-2.53% (inactive)
same,inhibition,"[16]; cisplatin combo, at 5 µM",-21%
same,inhibition,"[16]; measured here: BGB IC40 combination, at 0.05 µM",-28.2%
same,inhibition,"[16]; measured here: combination with cisplatin, at 0.5 µM",2.14%
same,inhibition,"[16]; single agent, at 5 µM",-32.9%
